Measured values as given in PubChem BioAssay AID1159580 (chemical genetic matrix, 2015).
Hit rate of the full screen: of about 5,500 compounds, about 2,000 (36%) were called active. Inconclusive results (about 18%) are left out. Rule as the data show it: active = normalized growth mostly below about 0.91 (no sharp cut-off); inconclusive = no clear call, values can overlap the other calls; inactive = mostly above about 0.92. Some of the results follow.

Assay: chemical genetic growth profiling, strain panel (AID 1159580);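 also: tested at 20 µM; growth read once vehicle control cultures reached saturation at 30 °C; 1 = growth at the plate median or of vehicle wells; lower values mean less growth of the strain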
Settings: growth OD
[1] = S. cerevisiae deletion strains, locus YAR019C, strain CDC15, active compounds read low
[2] = S. cerevisiae deletion strains, locus YBL105C, strain PKC1, active compounds read low
[3] = S. cerevisiae deletion strains, locus YBR135W, strain CKS1, active compounds read low
[4] = S. cerevisiae deletion strains, locus YBR136W, strain MEC1, active compounds read low
[5] = S. cerevisiae deletion strains, locus YBR160W, strain CDC28, active compounds read low
[6] = S. cerevisiae deletion strains, locus YDL017W, strain CDC7, active compounds read low
[7] = S. cerevisiae deletion strains, locus YDL028C, strain MPS1, active compounds read low
[8] = S. cerevisiae deletion strains, locus YDL101C, strain DUN1, active compounds read low
[9] = S. cerevisiae deletion strains, locus YDL108W, strain KIN28, active compounds read low
[10] = S. cerevisiae deletion strains, locus YDL132W, strain cdc53, active compounds read low
[11] = S. cerevisiae deletion strains, locus YDL214C, strain PRR2, active compounds read low
[12] = S. cerevisiae deletion strains, locus YDR052C, strain DBF4, active compounds read low
[13] = S. cerevisiae deletion strains, locus YDR054C, strain cdc34, active compounds read low
[14] = S. cerevisiae deletion strains, locus YDR226W, strain ADK1, active compounds read low
[15] = S. cerevisiae deletion strains, locus YDR477W, strain SNF1, active compounds read low
[16] = S. cerevisiae deletion strains, locus YER123W, strain YCK3, active compounds read low
[17] = S. cerevisiae deletion strains, locus YER133W, strain GLC7, active compounds read low
[18] = S. cerevisiae deletion strains, locus YFL009W, strain cdc4, active compounds read low
[19] = S. cerevisiae deletion strains, locus YFL029C, strain CAK1, active compounds read low
[20] = S. cerevisiae deletion strains, locus YFR003C, strain YPI1, active compounds read low
[21] = S. cerevisiae deletion strains, locus YFR019W, strain FAB1, active compounds read low
[22] = S. cerevisiae deletion strains, locus YFR028C, strain CDC14, active compounds read low
[23] = S. cerevisiae deletion strains, locus YGR040W, strain KSS1, active compounds read low
[24] = S. cerevisiae deletion strains, locus YGR052W, strain FMP48, active compounds read low
[25] = S. cerevisiae deletion strains, locus YGR092W, strain DBF2, active compounds read low
[26] = S. cerevisiae deletion strains, locus YHR030C, strain SLT2, active compounds read low
[27] = S. cerevisiae deletion strains, locus YHR079C, strain IRE1, active compounds read low
[28] = S. cerevisiae deletion strains, locus YHR082C, strain KSP1, active compounds read low
[29] = S. cerevisiae deletion strains, locus YHR205W, strain SCH9, active compounds read low
[30] = S. cerevisiae deletion strains, locus YIL147C, strain SLN1, active compounds read low
[31] = S. cerevisiae deletion strains, locus YJL095W, strain BCK1, active compounds read low
[32] = S. cerevisiae deletion strains, locus YJL128C, strain PBS2, active compounds read low
[33] = S. cerevisiae deletion strains, locus YJL157C, strain FAR1, active compounds read low
[34] = S. cerevisiae deletion strains, locus YJR016C, strain ILV3, active compounds read low
[35] = S. cerevisiae deletion strains, locus YJR066W, strain TOR1 (second series), active compounds read low
[36] = S. cerevisiae deletion strains, locus YJR066W, strain TOR1, active compounds read low
[37] = S. cerevisiae deletion strains, locus YKL048C, strain ELM1, active compounds read low
[38] = S. cerevisiae deletion strains, locus YKL067W, strain YNK1, active compounds read low
[39] = S. cerevisiae deletion strains, locus YKL101W, strain HSL1, active compounds read low
[40] = S. cerevisiae deletion strains, locus YKL193C, strain SDS22, active compounds read low
[41] = S. cerevisiae deletion strains, locus YKL203C, strain TOR2, active compounds read low
[42] = S. cerevisiae deletion strains, locus YLR113W, strain HOG1, active compounds read low
[43] = S. cerevisiae deletion strains, locus YLR133W, strain CKI1, active compounds read low
[44] = S. cerevisiae deletion strains, locus YLR403W, strain SFP1, active compounds read low
[45] = S. cerevisiae deletion strains, locus YML070W, strain DAK1, active compounds read low
[46] = S. cerevisiae deletion strains, locus YMR001C, strain CDC5, active compounds read low
[47] = S. cerevisiae deletion strains, locus YMR205C, strain PFK2 (second series), active compounds read low
[48] = S. cerevisiae deletion strains, locus YMR277W, strain FCP1, active compounds read low
[49] = S. cerevisiae deletion strains, locus YNL006W, strain LST8, active compounds read low
[50] = S. cerevisiae deletion strains, locus YNL020C, strain ARK1, active compounds read low
[51] = S. cerevisiae deletion strains, locus YNL161W, strain CBK1, active compounds read low
[52] = S. cerevisiae deletion strains, locus YNL183C, strain NPR1, active compounds read low
[53] = S. cerevisiae deletion strains, locus YNL207W, strain RIO2, active compounds read low
[54] = S. cerevisiae deletion strains, locus YNL222W, strain SSU72, active compounds read low
[55] = S. cerevisiae deletion strains, locus YNL307C, strain MCK1 (second series), active compounds read low
[56] = S. cerevisiae deletion strains, locus YOL078W, strain AVO1, active compounds read low
[57] = S. cerevisiae deletion strains, locus YOL136C, strain PFK27, active compounds read low
[58] = S. cerevisiae deletion strains, locus YOR061W, strain CKA2, active compounds read low
[59] = S. cerevisiae deletion strains, locus YOR119C, strain RIO1, active compounds read low
[60] = S. cerevisiae deletion strains, locus YOR231W, strain MKK1, active compounds read low
[61] = S. cerevisiae deletion strains, locus YOR329C, strain SCD5, active compounds read low
[62] = S. cerevisiae deletion strains, locus YPL031C, strain PHO85, active compounds read low
[63] = S. cerevisiae deletion strains, locus YPL153C, strain RAD53, active compounds read low
[64] = S. cerevisiae deletion strains, locus YPL204W, strain HRR25, active compounds read low
[65] = S. cerevisiae deletion strains, locus YPL209C, strain IPL1, active compounds read low
[66] = S. cerevisiae deletion strains, locus YPL256C, strain CLN2, active compounds read low
[67] = S. cerevisiae deletion strains, locus YPR025C, strain CCL1, active compounds read low
[68] = S. cerevisiae deletion strains, locus YPR106W, strain ISR1, active compounds read low
[69] = S. cerevisiae deletion strains, locus YPR111W, strain DBF20, active compounds read low
[70] = S. cerevisiae deletion strains, strain NNK1, active compounds read low
[71] = S. cerevisiae deletion strains, strain TSCII, active compounds read low
[72] = S. cerevisiae deletion strains, locus YAL013W, strain DEP1, active compounds read low
[73] = S. cerevisiae deletion strains, locus YBR229C, strain ROT2, active compounds read low
[74] = S. cerevisiae deletion strains, locus YDL134C, strain PPH21, active compounds read low
[75] = S. cerevisiae deletion strains, locus YDR150W, strain NUM1, active compounds read low
[76] = S. cerevisiae deletion strains, locus YEL061C, strain CIN8, active compounds read low
[77] = S. cerevisiae deletion strains, locus YGR078C, strain PAC10, active compounds read low
[78] = S. cerevisiae deletion strains, locus YHR087W, strain rtc3, active compounds read low
[79] = S. cerevisiae deletion strains, locus YJR043C, strain POL32, active compounds read low
[80] = S. cerevisiae deletion strains, locus YJR075W, strain HOC1, active compounds read low
[81] = S. cerevisiae deletion strains, locus YLR039C, strain RIC1, active compounds read low
[82] = S. cerevisiae deletion strains, locus YLR058C, strain SHM2 (second series), active compounds read low
[83] = S. cerevisiae deletion strains, locus YLR085C, strain ARP6, active compounds read low
[84] = S. cerevisiae deletion strains, locus YLR262C, strain YPT6, active compounds read low
[85] = S. cerevisiae deletion strains, locus YML094W, strain GIM5, active compounds read low
[86] = S. cerevisiae deletion strains, locus YMR219W, strain ESC1, active compounds read low
[87] = S. cerevisiae deletion strains, locus YMR263W, strain SAP30, active compounds read low
[88] = S. cerevisiae deletion strains, locus YMR307W, strain GAS1, active compounds read low
[89] = S. cerevisiae deletion strains, locus YNL153C, strain GIM3, active compounds read low
[90] = S. cerevisiae deletion strains, locus YNL298W, strain CLA4 (second series), active compounds read low
[91] = S. cerevisiae deletion strains, locus YNL322C, strain KRE1, active compounds read low
[92] = S. cerevisiae deletion strains, locus YNR030W, strain Alg12, active compounds read low
[93] = S. cerevisiae deletion strains, locus YPL055C, strain LGE1, active compounds read low
[94] = S. cerevisiae deletion strains, locus YPL241C, strain CIN2, active compounds read low
[95] = S. cerevisiae deletion strains, locus YPR135W, strain CTF4, active compounds read low

Measured: normalized growth

CSc1nnc(COc2ccc(C)c3c2CCC3)n1-c1ccccc1
inactive: [1] 0.982 | [2] 0.98 | [3] 0.986 | [4] 0.984 | [5] 0.984 | [6] 0.991 | [7] 0.991 | [8] 0.974 | [9] 0.992 | [10] 0.98 | [11] 0.96 | [12] 0.98 | [13] 0.976 | [14] 0.977 | [15] 0.972 | [16] 0.96 | [17] 0.941 | [18] 0.974 | [19] 0.981 | [20] 0.979 | [21] 0.978 | [22] 0.978 | [23] 0.962 | [24] 1.05 | [25] 0.948 | [26] 1.1 | [27] 1.05 | [28] 1.02 | [29] 0.972 | [30] 0.987 | [31] 1.03 | [32] 0.931 | [33] 0.968 | [34] 0.988 | [35] 0.934 | [36] 1.07 | [37] 0.964 | [38] 0.966 | [39] 0.964 | [40] 0.98 | [41] 1.04 | [42] 0.924 | [43] 0.979 | [44] 0.968 | [45] 0.966 | [46] 0.98 | [47] 0.974 | [48] 0.98 | [49] 0.98 | [50] 0.976 | [51] 0.982 | [52] 1.05 | [53] 0.979 | [54] 0.985 | [55] 0.968 | [56] 0.987 | [57] 0.963 | [58] 0.959 | [59] 0.992 | [60] 1.02 | [61] 0.987 | [62] 0.961 | [63] 0.959 | [64] 0.967 | [65] 0.983 | [66] 0.995 | [67] 0.984 | [68] 0.98 | [69] 0.97 | [70] 0.975 | [71] 0.974

Cc1ccc(OCc2n[nH]c(=S)n2Cc2ccccc2)c2c1CCC2
active: [16] 0.609 | [21] 0.68 | [26] 0.283 | [28] 0.53 | [37] 0.782 | [39] 0.722 | [42] 0.698 | [55] 0.621 | [63] 0.609 | [66] 0.655
inactive: [1] 0.987 | [2] 0.988 | [3] 0.982 | [4] 0.98 | [5] 0.985 | [6] 0.987 | [7] 0.975 | [8] 0.994 | [9] 0.973 | [10] 0.99 | [11] 0.823 | [12] 0.995 | [13] 0.988 | [14] 0.988 | [15] 0.817 | [17] 0.841 | [18] 0.984 | [19] 0.992 | [20] 0.985 | [22] 0.984 | [23] 0.801 | [24] 0.647 | [25] 0.495 | [27] 0.619 | [29] 0.908 | [30] 0.967 | [31] 0.656 | [32] 0.955 | [33] 0.803 | [34] 0.986 | [35] 0.797 | [36] 0.73 | [38] 0.838 | [40] 0.988 | [41] 0.829 | [43] 0.793 | [44] 0.84 | [45] 0.752 | [46] 0.984 | [47] 0.847 | [48] 0.986 | [49] 0.998 | [50] 0.713 | [51] 0.99 | [52] 0.628 | [53] 0.988 | [54] 0.986 | [56] 0.985 | [57] 0.785 | [58] 0.751 | [59] 0.883 | [60] 0.677 | [61] 0.988 | [62] 0.746 | [64] 0.723 | [65] 0.984 | [67] 0.989 | [68] 0.992 | [69] 0.99 | [70] 1 | [71] 0.991

Cc1ccc(OCc2nnc(SCC(=O)c3ccc(F)cc3)n2-c2ccccc2)c2c1CCC2
inactive: [72] 0.982 | [73] 0.987 | [8] 0.961 | [74] 0.982 | [75] 0.972 | [76] 0.982 | [77] 0.966 | S. cerevisiae deletion strains, locus YGR229C, strain SMI1, active compounds read low 0.984 | [26] 0.964 | [78] 0.957 | S. cerevisiae deletion strains, locus YJL187C, strain SWE1, active compounds read low 0.983 | [79] 0.969 | [80] 0.986 | [81] 0.968 | [82] 0.978 | [83] 0.957 | [84] 0.961 | [85] 0.947 | [86] 0.99 | [87] 0.982 | [88] 1.01 | S. cerevisiae deletion strains, locus YNL128W, strain TEP1, active compounds read low 0.992 | [89] 0.989 | [90] 0.972 | [91] 0.993 | [92] 0.98 | S. cerevisiae deletion strains, locus YOL006C, strain TOP1, active compounds read low 0.963 | [93] 0.956 | [94] 1.04 | [95] 0.867 | S. cerevisiae strains, strain wild type, active compounds read low 0.971

C=CCn1c(COc2c(Br)cc(C)c3c2CCC3)n[nH]c1=S
inactive: [72] 0.968 | [73] 0.977 | S. cerevisiae deletion strains, locus YCL061C, strain MRC1, active compounds read low 0.969 | [8] 0.975 | [74] 0.965 | [75] 0.857 | [77] 0.978 | [78] 1.01 | [79] 0.98 | [80] 0.992 | [82] 0.991 | [86] 0.988 | [89] 0.975 | [91] 0.991 | [93] 1.08
active: [76] 0.896 | [26] 0.544 | [81] 0.491 | [83] 0.558 | [84] 0.571 | [85] 0.841 | [87] 0.846 | [88] 0.324 | [90] 0.764 | [92] 0.874 | [94] 0.847 | [95] 0.612
